The results in this text go back to PubChem BioAssay.

“And” between values parts separate entries of the source, which are not always exact repeats. Equal entries are not always repeated. The source made the active and inactive calls.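 Rule for the calls, unless noted: active = thallium flux through the channel raised or lowered by more than 3 SD from vehicle-only wells, actives on both sides; inactive = the rest.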

Test [1] in a line: P. berghei load reduction in hepatocytes – cell-based, HepG2, luciferase luminescence, HepG2 viability, primary screen (AID 624349; in the data active = parasite load remaining mostly below about 12%, no sharp cut-off; inactive = mostly above about 10%;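 note: 100% = mean of DMSO negative control wells on the same plate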). Conditions: P. berghei liver stage in HepG2, luciferase luminescence, concentration not given here; parasite load remaining: stronger effect = lower value; viability: measured here: HepG2 viability without parasites.
A short description of test [2]: signal quenchers or enhancers, Cy5 substrate/SSB – biochemical, NIH Clinical Collection, E. coli SSB, artefact control for HCV NS3 helicase inhibitor project (AID 743268; call rule not given here). Conditions: Cy5-oligo bound E. coli SSB, fluorescence interference.
The test system of test [3] is Hepatitis C virus NS3 helicase. Put plainly: blockers of NS3h binding to DNA – biochemical, fluorescence polarization, NIH Clinical Collection, primary screen (AID 743270; call rule not given here). Conditions: NS3 helicase binding to Cy5-dT15 DNA, stronger effect = higher value, concentration not given here. (Fluorescence polarisation rises when a labelled molecule tumbles more slowly, as on binding a larger partner.)

Test [4] concerns the target Single-stranded DNA-binding protein (Escherichia coli (strain K12)) (UniProt P0AGE0). Put plainly: SSB-ssDNA binding inhibitors – biochemical, fluorescence polarization, NIH Clinical Collection, counter-screen for HCV NS3 helicase inhibitor project (AID 743271; in the data active = inhibition above about 28%). Conditions: E. coli SSB-DNA binding, stronger effect = higher value, concentration not given here.
Test [5] in a line: compounds distorting NS3 helicase fluorescence signal – biochemical, NIH Clinical Collection, artefact control for HCV NS3 helicase inhibitor project (AID 743272; call rule not given here;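 note: HCV NS3 helicase with a Cy5 labelled single stranded DNA probe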). Conditions: fluorescence interference counterscreen, HCV NS3 helicase assay; stronger effect = lower value. Background: The purpose of a counterscreen is to sort out artefacts and off-target activity.
The subject of test [6] is Neuropilin-2 / VEGF-C interaction (human). Put plainly: small molecules blocking Neuropilin-2/VEGF-C interaction – biochemical, microplate binding format, z-score (AID 743281; call rule not given here). As to conditions: microplate NRP2/VEGF-C binding assay; stronger effect = lower value.
Test [7] in a line: modulation of C. elegans fzo-1 (AID 1259413; call rule not given here;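 note: fzo-1 mutant C. elegans worms in liquid wells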). As to conditions: C. elegans fzo-1 modulator screen, mean read-out; stronger effect = higher value.
The nature of test [8]: viability loss with induced miR-34 in A549 – imaging, A549 dox-inducible miR-34, nuclei and caspase counts, primary screen (AID 1347080;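 active = compounds whose cell count with miR-34 switched on is under 0.7 times the count with it off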). As to conditions: A549 miR-34 inducible, Hoechst nuclei count, 48 h.
The nature of test [9]: galactose survival enhancers in mitochondrial complex I cybrids – cell-based, galactose medium, ATP luminescence, primary screen (AID 1645843;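 active = z-score of at least 1.8 in each of two replicates, scored against plate mean and spread of sample wells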;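 note: positive z means more ATP and so rescue of galactose-driven cybrid death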). As to conditions: complex I mutant cybrid cells, 72 h, stronger effect = higher value.
Test [10] relates to F380Y. Description: BK channel mutant inhibitors and activators – cell-based, U2OS BacMam, thallium flux, beta subunits, selectivity assay, profiling panel (AID 1259406).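 Note: initial slope of Thallos dye fluorescence rise after thallium is added; log ratio against the mean of 0.3% DMSO vehicle wells on the same plate.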 Conditions: U2OS BacMam BK variants, at 30 µM.
Test [11] relates to F380Y/beta1. Described as above. Conditions: U2OS BacMam BK variants, at 30 µM.
Test [12] has as its system F380Y/beta2Delta. Described as above. As to conditions: U2OS BacMam BK variants, at 30 µM.
Test [13] concerns F380Y/beta4. Described as above. As to conditions: U2OS BacMam BK variants, at 30 µM.
For test [14], the target named is Calcium-activated potassium channel subunit alpha-1 (Homo sapiens) + Leucine-rich repeat-containing protein 26 (Homo sapiens) (UniProt Q12791+Q2I0M4). The test is described as above. Conditions: U2OS BacMam BK variants, F380Y/Slo1WT/gamma1, at 30 µM.
Calcium-activated potassium channel subunit alpha-1 (Homo sapiens) + Leucine-rich repeat-containing protein 26 (Homo sapiens), sequence (Q2I0M4 whole entry, looked up, one chain of several): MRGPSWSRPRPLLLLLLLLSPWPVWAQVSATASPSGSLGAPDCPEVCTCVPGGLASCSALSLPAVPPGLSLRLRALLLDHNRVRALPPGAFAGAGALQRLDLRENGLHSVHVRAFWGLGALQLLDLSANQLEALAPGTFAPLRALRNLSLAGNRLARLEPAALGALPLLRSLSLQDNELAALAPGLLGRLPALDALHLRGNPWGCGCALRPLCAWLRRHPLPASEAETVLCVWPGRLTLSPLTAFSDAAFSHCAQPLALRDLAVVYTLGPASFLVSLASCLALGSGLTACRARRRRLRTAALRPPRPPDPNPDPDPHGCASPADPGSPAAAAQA
Test [15] relates to R275C. The test is described as above. Conditions: U2OS BacMam BK variants, at 30 µM.
The subject of test [16] is R275C/beta1. The description is as above. Conditions: U2OS BacMam BK variants, at 30 µM.
In test [17] the test system is R275C/beta2Delta. Described as above. Conditions: U2OS BacMam BK variants, at 30 µM.
The subject of test [18] is R275C/beta4. Described as above. As to conditions: U2OS BacMam BK variants, at 30 µM.
Test [19] relates to R275C/Slo1WT/beta2. Described as above. As to conditions: U2OS BacMam BK variants, at 30 µM.
Test [20] can be described thus: MELAS cybrid and Rieske KO viability enhancers – cell-based, MELAS cybrids, Rieske KO mouse fibroblasts, CellTiter-Glo, primary screen (AID 1508586;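 active = mean z-score across replicates of 1.96 or higher in either the MELAS or the Rieske mutant cell line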;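 note: z relative to plate mean and SD of compound and empty wells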). As to conditions: low glucose.
[21] abbreviates: stronger effect = lower value, cell number ratio, induced over uninduced.
[22] abbreviates: measured here: relative caspase fold change +Dox/-Dox.
Setting [23] is: measured here: total cells with miR-34 induction, stronger effect = lower value.
Where [24] appears, read: measured here: total cells without miR-34 induction.
The mark [25] stands for this setting: MELAS cybrid survival, CellTiter-Glo 48 h, stronger effect = higher value.
Setting [26] is: Rieske KO mouse fibroblast survival, CellTiter-Glo 72 h.

Take `CC12CCC(=O)C=C1CCC1C2CCC2(C)C1CCC2(O)C(=O)CO` (stereo unspecified): the parasite load remaining in test [1] is 47.2% (inactive). In addition, the viability (as a rule, a read-out of living cells in per cent, often relative to untreated cells) in test [1] was 63.5%. For the same compound, the fluorescence ratio in [2] was 0.91 (inactive); in [5], 0.84 (inactive). Moreover, the inhibition (in general, the change of the read-out against control, counted positive when it falls) in [3] was -4.59% (inactive); in [4] it was 1.18% (inactive). Moreover, the values for the z-score in [6] and in [9] were -0.624 (inactive) and 0.28 (inactive), respectively. The mean signal in test [7] is 241 (inactive). Besides, the values for the fold change in test [8] (setting [21]) and in [8] (setting [22]) were 1.28 (inactive) and 1.98, respectively. In addition, the cell count was found to be 7560 in [8] (setting [23]) and 5920 in test [8] (setting [24]). In addition, the log fold change Tl+ flux in [10] is -0.0107 (inactive); in [11], 0.000378 (inactive); in test [12], 0.0311 (inactive); in test [13], 0.00388 (inactive); in test [14], 0.0303 (inactive); in test [15], 0.029 (inactive). The log fold change Tl+ flux is -0.042 (inactive) in test [16], -0.0755 (inactive) in [17], -0.0135 (inactive) in test [18] and -0.0119 (inactive) in test [19].
`CN1C2CCC1CC(OC(c1ccccc1)c1ccccc1)C2` (stereo unspecified): the parasite load remaining in test [1] was 25.8% (inactive) and 92.2% (inactive) and 42.8% (inactive). The viability in test [1] was 81.7% and 71.5% and 99.9%. The fluorescence ratio in test [2] is 1.04 (inactive); in test [5], 1.01 (inactive). Further, the results for the inhibition in test [3] and in test [4] were -5.91% (inactive) and -4.29% (inactive), respectively. Also, in test [7], the mean signal is 197 (inactive). Besides, the z-score is -0.325 (inactive) in test [20] (setting [25]); -0.171 in test [20] (setting [26]); -0.84 (inactive) and -0.76 (inactive) in test [9]. Moreover, the log fold change Tl+ flux was 0.117 (active) in [10]; 0.0778 (inactive) in [11]; 0.124 (active) in test [12]; 0.212 (active) in test [13]; 0.00637 (inactive) in [14]; -0.0804 (inactive) in test [15]. In addition, the log fold change Tl+ flux in test [16] was 0.237 (active); in test [17] it was 0.0793 (inactive); in test [18], 0.252 (active); in [19], 0.0196 (inactive).
With `C=C1/C(=C\C=C2/CCC[C@]3(C)[C@@H]([C@H](C)CCCC(C)(C)O)CC[C@@H]23)C[C@@H](O)C[C@@H]1O`, the parasite load remaining in test [1] was 39.1% (inactive) and 53.6% (inactive). Besides, the viability in test [1] is 72.4% and 142%. Besides, the figures for the fluorescence ratio in [2] and in test [5] were 0.98 (inactive) and 0.91 (inactive), respectively. Moreover, the inhibition was 3.56% (inactive) in [3] and 2.21% (inactive) in test [4]. Also, the fold change is 1.03 (inactive) and 0.94 (inactive) in test [8] (setting [21]); 1.63 and 1.45 in test [8] (setting [22]). In addition, the cell count was 5100 and 8330 in [8] (setting [23]); 4940 and 8850 in test [8] (setting [24]). For the same compound, the z-score in test [20] (setting [25]) is -0.162 (inactive); in [20] (setting [26]) it was -0.598; in [9] it was -0.805 (inactive). The log fold change Tl+ flux was 0.103 (inactive) in [10]; 0.0867 (inactive) in [11]; 0.0281 (inactive) in test [12]; 0.0801 (inactive) in test [13]; 0.0668 (inactive) in [14]; -0.0123 (inactive) in test [15]. Also, the log fold change Tl+ flux in [16] is 0.0898 (active); in test [17] it was 0.0428 (inactive); in test [18], 0.0602 (inactive); in test [19], -0.0015 (inactive).
